Source: article PMC8384837, “Expanding the binding specificity for RNA recognition by a PUF domain”
Changes are numbered by the printed parent chain.

Tests used:
Experiment in all cases: yeast three-hybrid, YBZ-1, SC-Leu-His + 0.5 mM 3-AT, 4 days
Settings in all cases: tags: N-Gal4 AD-HA kept; label: inside an RPR1-promoter hybrid RNA with tandem MS2 sites; ssRNA
PUM1 PUF domain R5-MSR = PUM1 PUF domain R5-MSR (Homo sapiens, UniProt Q14671 828-1176, C1007M;R1008S;Q1011R)
Outline: (§1)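 Sequencing with Illumina followed PCR amplification of the repeat regions from transformants grown four days on SC-Leu (input) or SC-Leu-His + 0.5 mM 3-AT (selection). The transformants were strain YBZ-1 with a LexA–MS2 coat fusion and a HIS3 reporter, carrying Pumilio-1 PUF domain libraries and matching RNA elements. The interaction score is the log change in variant frequency from input to selection, computed in log2 with a pseudocount of 1 for absent variants.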

PUM1 PUF domain R5-RMK = PUM1 PUF domain R5-RMK (Homo sapiens, UniProt Q14671 828-1176, C1007R;R1008M;Q1011K)
Outline: as §1

PUM1 PUF domain R3-VNE = PUM1 PUF domain R3-VNE (Homo sapiens, UniProt Q14671 828-1176, C935V;R936N;Q939E)
Outline: as §1

PUM1 PUF domain R8-RKR = PUM1 PUF domain R8-RKR (Homo sapiens, UniProt Q14671 828-1176, N1122R;Y1123K;Q1126R)
Outline: as §1

PUM1 PUF domain R3-LYS = PUM1 PUF domain R3-LYS (Homo sapiens, UniProt Q14671 828-1176, C935L;R936Y;Q939S)
Outline: as §1

PUM1 PUF domain R8-SRR = PUM1 PUF domain R8-SRR (Homo sapiens, UniProt Q14671 828-1176, N1122S;Y1123R;Q1126R)
Outline: as §1

PUM1 PUF domain R6-SRR = target: T1, PUM1 PUF domain R6-SRR (Homo sapiens, UniProt Q14671 828-1176, N1043S;Y1044R;Q1047R)
T1 sequence: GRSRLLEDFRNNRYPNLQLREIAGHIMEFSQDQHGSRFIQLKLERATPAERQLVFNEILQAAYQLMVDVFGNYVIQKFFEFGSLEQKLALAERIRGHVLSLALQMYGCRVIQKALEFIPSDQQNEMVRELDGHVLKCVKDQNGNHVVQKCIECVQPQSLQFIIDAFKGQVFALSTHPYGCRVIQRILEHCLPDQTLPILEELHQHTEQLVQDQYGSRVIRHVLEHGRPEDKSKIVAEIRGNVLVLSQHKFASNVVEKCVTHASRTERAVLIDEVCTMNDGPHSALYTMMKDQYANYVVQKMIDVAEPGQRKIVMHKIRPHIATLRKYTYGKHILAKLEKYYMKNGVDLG
Outline: as §1

PUM1 PUF domain R6-AYG = target: T2, PUM1 PUF domain R6-AYG (Homo sapiens, UniProt Q14671 828-1176, N1043A;Q1047G)
T2 sequence: T1 sequence with S216A, R217Y, R220G
Outline: as §1

PUM1 PUF domain R3-QPE = PUM1 PUF domain R3-QPE (Homo sapiens, UniProt Q14671 828-1176, C935Q;R936P;Q939E)
Outline: as §1

PUM1 PUF domain R6-SHE = target: T3, PUM1 PUF domain R6-SHE (Homo sapiens, UniProt Q14671 828-1176, N1043S;Y1044H;Q1047E)
T3 sequence: T1 sequence with R217H, R220E
Outline: as §1

PUM1 PUF domain R1-RMT = PUM1 PUF domain R1-RMT (Homo sapiens, UniProt Q14671 828-1176, S863R;R864M;Q867T)
Outline: as §1

PUM1 PUF domain R6-QWM = target: T4, PUM1 PUF domain R6-QWM (Homo sapiens, UniProt Q14671 828-1176, N1043Q;Y1044W;Q1047M)
T4 sequence: T1 sequence with S216Q, R217W, R220M
Outline: as §1

PUM1 PUF domain R6-LFV = target: T5, PUM1 PUF domain R6-LFV (Homo sapiens, UniProt Q14671 828-1176, N1043L;Y1044F;Q1047V)
T5 sequence: T1 sequence with S216L, R217F, R220V
Outline: as §1

PUM1 PUF domain R7-NPR = PUM1 PUF domain R7-NPR (Homo sapiens, UniProt Q14671 828-1176, S1079N;N1080P;E1083R)
Outline: as §1

PUM1 PUF domain R7-TTG = PUM1 PUF domain R7-TTG (Homo sapiens, UniProt Q14671 828-1176, S1079T;N1080T;E1083G)
Outline: as §1

PUM1 PUF domain R5-WRD = PUM1 PUF domain R5-WRD (Homo sapiens, UniProt Q14671 828-1176, C1007W;Q1011D)
Outline: as §1

In the case of “GGCUAGAACUAGUGGAUCCCCCGGCGCCCGGCGGCUCGAGCCCGGGUAAGUGUCAAUAGUCUGCAUGCCGCCGGGCGCCAUGCCUGCAGGUCGACUCUAGAAAACAUG”, the binding signal (PUM1 PUF domain R5-MSR) is reported as 3.83 log2 enrichment (interaction score) and the binding signal (PUM1 PUF domain R5-RMK) is reported as 2.87 log2 enrichment (interaction score).
“GGCUAGAACUAGUGGAUCCCCCGGCGCCCGGCGGCUCGAGCCCGGGUAAGUGUAAAUAGUCUGCAUGCCGCCGGGCGCCAUGCCUGCAGGUCGACUCUAGAAAACAUG” was tested, and the binding signal (PUM1 PUF domain R5-MSR) was 1 log2 enrichment (interaction score), the binding signal (PUM1 PUF domain R3-VNE) was 3.16 log2 enrichment (interaction score) and the binding signal (PUM1 PUF domain R8-RKR) was 3.9 log2 enrichment (interaction score). For the same sequence, the binding signal (PUM1 PUF domain R3-LYS) was 4.77 log2 enrichment (interaction score), the binding signal (PUM1 PUF domain R8-SRR) was 1.78 log2 enrichment (interaction score) and the binding signal (PUM1 PUF domain R6-SRR) was 3.04 log2 enrichment (interaction score). For the same sequence, the binding signal (PUM1 PUF domain R6-AYG) was 1.05 log2 enrichment (interaction score).
With “GGCUAGAACUAGUGGAUCCCCCGGCGCCCGGCGGCUCGAGCCCGGGUAAGUGUAAUUAGUCUGCAUGCCGCCGGGCGCCAUGCCUGCAGGUCGACUCUAGAAAACAUG” the binding signal (PUM1 PUF domain R3-QPE) was 2.87 log2 enrichment (interaction score) and the binding signal (PUM1 PUF domain R3-LYS) was 5.78 log2 enrichment (interaction score).
“GGCUAGAACUAGUGGAUCCCCCGGCGCCCGGCGGCUCGAGCCCGGGUAAGUGGAAAUAGUCUGCAUGCCGCCGGGCGCCAUGCCUGCAGGUCGACUCUAGAAAACAUG” was tested, and the binding signal (PUM1 PUF domain R6-SHE) was 4.66 log2 enrichment (interaction score).
For “GGCUAGAACUAGUGGAUCCCCCGGCGCCCGGCGGCUCGAGCCCGGGUAAGUGUAAGUAGUCUGCAUGCCGCCGGGCGCCAUGCCUGCAGGUCGACUCUAGAAAACAUG”, the binding signal (PUM1 PUF domain R3-VNE) was 0.75 log2 enrichment (interaction score).
In the case of “GGCUAGAACUAGUGGAUCCCCCGGCGCCCGGCGGCUCGAGCCCGGGUAAGUGUAAAUGGUCUGCAUGCCGCCGGGCGCCAUGCCUGCAGGUCGACUCUAGAAAACAUG”, the binding signal (PUM1 PUF domain R1-RMT) is reported as 1.2 log2 enrichment (interaction score).
“GGCUAGAACUAGUGGAUCCCCCGGCGCCCGGCGGCUCGAGCCCGGGUAAGUGUAAAUUGUCUGCAUGCCGCCGGGCGCCAUGCCUGCAGGUCGACUCUAGAAAACAUG” was tested, and the binding signal (PUM1 PUF domain R1-RMT) was 3.66 log2 enrichment (interaction score).
“GGCUAGAACUAGUGGAUCCCCCGGCGCCCGGCGGCUCGAGCCCGGGUAAGCGUAAAUAGUCUGCAUGCCGCCGGGCGCCAUGCCUGCAGGUCGACUCUAGAAAACAUG” was tested, and the binding signal (PUM1 PUF domain R8-RKR) was 5.43 log2 enrichment (interaction score) and the binding signal (PUM1 PUF domain R8-SRR) was 2.8 log2 enrichment (interaction score).
In the case of “GGCUAGAACUAGUGGAUCCCCCGGCGCCCGGCGGCUCGAGCCCGGGUAAGUGAAAAUAGUCUGCAUGCCGCCGGGCGCCAUGCCUGCAGGUCGACUCUAGAAAACAUG”, the binding signal (PUM1 PUF domain R6-QWM) is reported as 4.68 log2 enrichment (interaction score), the binding signal (PUM1 PUF domain R6-LFV) is reported as 5.6 log2 enrichment (interaction score) and the binding signal (PUM1 PUF domain R6-AYG) is reported as 2.71 log2 enrichment (interaction score).
“GGCUAGAACUAGUGGAUCCCCCGGCGCCCGGCGGCUCGAGCCCGGGUAAGUGCAAAUAGUCUGCAUGCCGCCGGGCGCCAUGCCUGCAGGUCGACUCUAGAAAACAUG” was tested, and the binding signal (PUM1 PUF domain R6-SRR) was 3.26 log2 enrichment (interaction score).
With “GGCUAGAACUAGUGGAUCCCCCGGCGCCCGGCGGCUCGAGCCCGGGUAAGUCUAAAUAGUCUGCAUGCCGCCGGGCGCCAUGCCUGCAGGUCGACUCUAGAAAACAUG” the binding signal (PUM1 PUF domain R7-NPR) was 0.79 log2 enrichment (interaction score).
“GGCUAGAACUAGUGGAUCCCCCGGCGCCCGGCGGCUCGAGCCCGGGUAAGUUUAAAUAGUCUGCAUGCCGCCGGGCGCCAUGCCUGCAGGUCGACUCUAGAAAACAUG” was tested, and the binding signal (PUM1 PUF domain R7-NPR) was 5.02 log2 enrichment (interaction score) and the binding signal (PUM1 PUF domain R7-TTG) was 3.76 log2 enrichment (interaction score).
“GGCUAGAACUAGUGGAUCCCCCGGCGCCCGGCGGCUCGAGCCCGGGUAAGUGUUAAUAGUCUGCAUGCCGCCGGGCGCCAUGCCUGCAGGUCGACUCUAGAAAACAUG” was tested, and the binding signal (PUM1 PUF domain R5-WRD) was 2.27 log2 enrichment (interaction score).
